Drawing on PubChem BioAssay (EPA / NIEHS), this text covers outcome and AC50 for 17 compounds.

Inconclusive results are not listed. Calls of active or inactive are those of the source. The calls were made as follows: active = hit-call score of the fitted dose curve at least 0.9, where 1 is the maximum; inconclusive = response in the unintended direction; inactive = score below 0.9.

The target in assay [1] is human Opioid Receptor Mu (Opiate Mu), OPRM1 (gene 4988) (UniProt P35372). The assay is described as follows: NVS_GPCR_hOpiate_mu: NovaScreen (NVS) G Protein-Coupled Receptor Assay for human Opioid Receptor Mu (Opiate Mu) (AID 2283290).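 Also: hits lower bound tracer signal versus DMSO meaning displacement of the ligand.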 Put shortly: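 Radioligand displacement binding on membranes from CHO cells expressing the receptor, 2.5 h after dosing, filter-based scintillation counting; loss of signal vs DMSO baseline. Screened in duplicate at 25 uM, actives then run in concentration series.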

Assay [2] has as its target rat Adrenergic Receptor, Beta (Adrb), Non-selective Binding, Adrb1 (gene 24925) (UniProt P18090). As to the kind of experiment: NVS_GPCR_rAdrb_NonSelective: NovaScreen (NVS) G Protein-Coupled Receptor Assay for rat Adrenergic Receptor, Beta (Adrb), Non-selective Binding (AID 2283298). In short, it runs like this: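 Rat cortical membranes incubated 1 h with beta-adrenergic radioligand and test chemical; bound ligand measured by filtration and scintillation counting. Screen at 25 uM duplicate, then concentration series with 50 uM maximum; loss of signal versus DMSO.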

The target of assay [3] is human Vasopressin 1A Receptor (V1A), AVPR1A (gene 552) (UniProt P37288). As to the kind of experiment: NVS_GPCR_hV1A: NovaScreen (NVS) G Protein-Coupled Receptor Assay for human Vasopressin 1A Receptor (V1A) (AID 2283284). In short, it runs like this:
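Single-concentration duplicate screen at 25 uM, with concentration-response follow-up (top 50 uM) for actives. The assay measured displacement of a radioligand from human platelet-derived receptor after 1.5 h, detected by filtration and scintillation counting.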

For assay [4], the target named is rat Adrenergic, Alpha 1, Non-selective Receptor (Adra1), Adra1a (gene 29412) (UniProt P43140). The assay is described as follows: NVS_GPCR_rAdra1_NonSelective: NovaScreen (NVS) G Protein-Coupled Receptor Assay for rat Adrenergic, Alpha 1, Non-selective Receptor (Adra1) (AID 2283289). In short, it runs like this:
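Chemicals first screened in duplicate at 25 uM, then actives tested in concentration series up to 50 uM. Binding measured as displacement of radioligand from rat forebrain membrane receptors, 1 h, filtration with scintillation readout; DMSO baseline.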

For assay [5], the target named is guinea pig Bradykinin Receptor B2 (BK2), BDKRB2 (gene 100135486) (UniProt O70526). The assay is described as follows: NVS_GPCR_gBK2: NovaScreen (NVS) G Protein-Coupled Receptor Assay for guinea pig Bradykinin Receptor B2 (BK2) (AID 2283292). Put shortly: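 Guinea pig ileum membrane preparation incubated 1 h with radioligand and test chemical; bound counts measured after filtration. Primary duplicate screening at 25 uM, then singleton concentration series with a 50 uM top dose; DMSO as baseline.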

The target of assay [6] is human Orphanin, Opioid Related Nociceptin Receptor 1 (ORL1), OPRL1 (gene 4987) (UniProt P41146). The assay is described as follows: NVS_GPCR_hORL1: NovaScreen (NVS) G Protein-Coupled Receptor Assay for human Orphanin, Opioid Related Nociceptin Receptor 1 (ORL1) (AID 2283283). Put shortly:
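Cell-free binding using HEK293-derived receptor protein: radioligand displacement measured by filter scintillation 1 hour after dosing. Primary testing at 25 uM in duplicate, followed by singleton concentration series up to 50 uM; DMSO served as negative control.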

Assay [7] concerns the target mouse Cholecystokinin, CCK1 Receptor (CCKA), Cckar (gene 12425) (UniProt O08786). As to the kind of experiment: NVS_GPCR_mCCKAPeripheral: NovaScreen (NVS) G Protein-Coupled Receptor Assay for mouse Cholecystokinin, CCK1 Receptor (CCKA) (AID 2283285). In short, it runs like this: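 Chemicals were first screened in duplicate at 25 uM, with those meeting threshold (e.g., 30% inhibition) retested in singleton concentration series to 50 uM maximum. Binding of radioligand to mouse pancreatic membranes was read after 2 h by filtration and scintillation counting.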

The target in assay [8] is rat Serotonin, 5-Hydroxytryptamine Receptor 1 (5HT1), Non-Selective Binding, Htr1a (gene 24473) (UniProt P19327). As to the kind of experiment: NVS_GPCR_r5HT1_NonSelective: NovaScreen (NVS) G Protein-Coupled Receptor Assay for rat Serotonin, 5-Hydroxytryptamine Receptor 1 (5HT1), Non-Selective Binding (AID 2283286). In short, it runs like this:
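Binding of a radioligand to rat cortex membranes is read by filtration and scintillation counting after 1 h. Compounds were screened at 25 uM in duplicate. Actives were then titrated to a top of 50 uM. DMSO is the baseline.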

Assay [9] relates to rabbit Platelet Activating Factor Receptor (PAF), gene 100354046. The assay is described as follows: NVS_GPCR_rabPAF: NovaScreen (NVS) G Protein-Coupled Receptor Assay for rabbit Platelet Activating Factor Receptor (PAF) (AID 2283287). Put shortly:
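Rabbit platelet membrane preparation; radioligand displacement read by filter-based scintillation counting 1 h after dosing, loss of signal versus DMSO. Primary screen in duplicate at 25 uM, actives followed up in concentration series.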

Assay [10] has as its system 5-hydroxytryptamine receptor 2C (pig). As to the kind of experiment: NVS_GPCR_p5HT2C: NovaScreen (NVS) G Protein-Coupled Receptor Assay for pig Serotonin, 5-Hydroxytryptamine Receptor 2C (5HT2C) (AID 2283288). Put shortly: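 Radioligand displacement on membranes from pig choroid plexus, detected by filter scintillation counting after 1 h. Tested first at a single 25 uM in duplicate, then in concentration-response for actives; DMSO served as baseline.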

Assay [11] addresses guinea pig Serotonin, 5-Hydroxytryptamine Receptor 4 (5HT4), HTR4 (gene 100135548) (UniProt O70528). The assay is described as follows: NVS_GPCR_g5HT4: NovaScreen (NVS) G Protein-Coupled Receptor Assay for guinea pig Serotonin, 5-Hydroxytryptamine Receptor 4 (5HT4) (AID 2283294). In short, it runs like this:
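Compounds first screened in duplicate at 25 uM, actives followed up in concentration series. Binding measured as displacement of specific radioligand from guinea pig striatal membranes, 1 h, filter-based scintillation read-out versus DMSO baseline.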

Assay [12] addresses rat Serotonin, 5-Hydroxytryptamine Receptor (5HT), Non-Selective Binding, Htr1a (gene 24473) (UniProt P19327). As to the kind of experiment: NVS_GPCR_r5HT_NonSelective: NovaScreen (NVS) G Protein-Coupled Receptor Assay for rat Serotonin, 5-Hydroxytryptamine Receptor (5HT), Non-Selective Binding (AID 2283295). In short, it runs like this: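 Rat cortex membrane preparation incubated 1 h with radioligand and test chemical; bound radioactivity counted after filtration. Screening began in duplicate at 25 uM with concentration-series follow-up; fitting relative to DMSO.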

Assay [13] has as its system rat Adrenergic, Alpha 1B Receptor (Adra1B), gene 24173. The assay is described as follows: NVS_GPCR_rAdra1B: NovaScreen (NVS) G Protein-Coupled Receptor Assay for rat Adrenergic, Alpha 1B Receptor (Adra1B) (AID 2283297). In short, it runs like this:
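Filter-binding radioligand competition on membranes from rat liver, read after 1 h by scintillation counting. Single-concentration duplicate screen at 25 uM, followed by concentration-response on actives, normalised to DMSO.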

Assay [14] addresses rat Adrenergic Receptor, Alpha 2 (Adra2), Non-selective Binding, Adra2a (gene 25083) (UniProt P22909). The assay is described as follows: NVS_GPCR_rAdra2_NonSelective: NovaScreen (NVS) G Protein-Coupled Receptor Assay for rat Adrenergic Receptor, Alpha 2 (Adra2), Non-selective Binding (AID 2283299). Put shortly: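 Filter-based scintillation counting of radioligand binding to rat cortical membrane receptors, measured 1.25 hours post-dosing; loss of signal versus DMSO indicates displacement. Initial single-concentration duplicate at 25 uM, then concentration series.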

In another assay the target is Adra2b (gene 24174) (UniProt P19328). As to the kind of experiment: NVS_GPCR_rmAdra2B: NovaScreen (NVS) G Protein-Coupled Receptor Assay for hybird cells Adrenergic, Alpha 2B Receptor (Adra2B) (AID 2283306). In short, it runs like this: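 Compounds screened first at 25 uM in duplicate, with actives followed up in concentration-response; specific radioligand displacement from hybrid neuroglioma/blastoma cell membrane preparations measured by filter scintillation counting after 1 h, normalized to DMSO.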

In assay [15] the target is mouse Cholecystokinin, CCK2 Receptor (CCKB), Cckbr (gene 12426) (UniProt P56481). As to the kind of experiment: NVS_GPCR_mCKKBCentral: NovaScreen (NVS) G Protein-Coupled Receptor Assay for mouse Cholecystokinin, CCK2 Receptor (CCKB) (AID 2283293). In short, it runs like this:
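Mouse forebrain membrane preparation incubated 2 h with chemical and radioligand; bound radioactivity counted after filtration. Single-concentration duplicate screen at 25 uM, then concentration series to 50 uM max for hits, DMSO as baseline.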

In assay [16] the target is rat Gamma-Aminobutyric Acid Type B Receptor (GABBR), Gabbr1 (gene 81657) (UniProt Q9Z0U4). As to the kind of experiment: NVS_GPCR_rGABBR: NovaScreen (NVS) G Protein-Coupled Receptor Assay for rat Gamma-Aminobutyric Acid Type B Receptor (GABBR) (AID 2283301). In short, it runs like this: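 Rat cortical membrane preparation, competitive radioligand binding for 1 h with filtration and scintillation readout. Actives from duplicate single-point 25 uM screening proceeded to concentration series with 50 uM top concentration.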

Assay [17] concerns the target rat Histamine Receptor (H3), Hrh3 (gene 85268) (UniProt Q9QYN8). As to the kind of experiment: NVS_GPCR_rH3: NovaScreen (NVS) G Protein-Coupled Receptor Assay for rat Histamine Receptor (H3) (AID 2283303). Put shortly:
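Filter-binding radioligand competition on rat forebrain membranes, 1 h incubation; compounds screened at 25 µM in duplicate and followed in concentration series to 50 µM, loss of bound signal vs DMSO.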

Assay [18] concerns the target Metabotropic glutamate receptor 1 (Rattus norvegicus) (UniProt P23385). The assay is described as follows: NVS_GPCR_rmMGluR1: NovaScreen (NVS) G Protein-Coupled Receptor Assay for rat Glutamate Metabotropic Receptor 1 (MGluR1) (AID 2283305). Put shortly:
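Binding to native receptor from rat cerebellum extract, measured as displacement of a radioligand (scintillation counting, filter separation) after 1 hour. Compounds tested at 25 uM in duplicate, then titrated to a 50 uM maximum.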

Sequence of mouse Cholecystokinin, CCK1 Receptor (CCKA), Cckar (gene 12425) (O08786 whole entry, looked up): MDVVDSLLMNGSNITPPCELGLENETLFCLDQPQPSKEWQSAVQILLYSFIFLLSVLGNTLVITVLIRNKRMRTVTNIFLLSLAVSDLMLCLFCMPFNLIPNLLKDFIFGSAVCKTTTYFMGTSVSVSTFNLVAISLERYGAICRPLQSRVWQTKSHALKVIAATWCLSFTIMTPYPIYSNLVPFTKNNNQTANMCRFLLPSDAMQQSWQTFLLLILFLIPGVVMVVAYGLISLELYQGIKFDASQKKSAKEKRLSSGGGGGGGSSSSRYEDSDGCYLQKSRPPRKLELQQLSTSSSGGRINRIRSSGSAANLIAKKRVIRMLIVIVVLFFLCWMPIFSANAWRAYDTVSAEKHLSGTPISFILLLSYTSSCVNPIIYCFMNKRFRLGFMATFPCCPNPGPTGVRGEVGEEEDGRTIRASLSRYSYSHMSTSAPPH
Sequence of Adra2b (gene 24174) (P19328 whole entry, looked up): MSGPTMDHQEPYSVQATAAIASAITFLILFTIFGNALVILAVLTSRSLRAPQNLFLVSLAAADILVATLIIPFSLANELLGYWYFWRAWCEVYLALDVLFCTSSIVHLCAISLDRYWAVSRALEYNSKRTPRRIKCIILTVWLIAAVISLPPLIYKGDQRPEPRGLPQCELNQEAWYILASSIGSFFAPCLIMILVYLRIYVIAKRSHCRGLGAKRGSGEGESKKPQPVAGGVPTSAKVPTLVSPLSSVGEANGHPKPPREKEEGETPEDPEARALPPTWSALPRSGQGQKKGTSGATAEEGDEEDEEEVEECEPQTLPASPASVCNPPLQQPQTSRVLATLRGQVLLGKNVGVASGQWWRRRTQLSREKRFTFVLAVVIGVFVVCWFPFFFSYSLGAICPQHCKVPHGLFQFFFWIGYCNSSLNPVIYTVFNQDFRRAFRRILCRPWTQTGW
Sequence of rat Serotonin, 5-Hydroxytryptamine Receptor 1 (5HT1), Non-Selective Binding, Htr1a (gene 24473) (P19327 whole entry, looked up): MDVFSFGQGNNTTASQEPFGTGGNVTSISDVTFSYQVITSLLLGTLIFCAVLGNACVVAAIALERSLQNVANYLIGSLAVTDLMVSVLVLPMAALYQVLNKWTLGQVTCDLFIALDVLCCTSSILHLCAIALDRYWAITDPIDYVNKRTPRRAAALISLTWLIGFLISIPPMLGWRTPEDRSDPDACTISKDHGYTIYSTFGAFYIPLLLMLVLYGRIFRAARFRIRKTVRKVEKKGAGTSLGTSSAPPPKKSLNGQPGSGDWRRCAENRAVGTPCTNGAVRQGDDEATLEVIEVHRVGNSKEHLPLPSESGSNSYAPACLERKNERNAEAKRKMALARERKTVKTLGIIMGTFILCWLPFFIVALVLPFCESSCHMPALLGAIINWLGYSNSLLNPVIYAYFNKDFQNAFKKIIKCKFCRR
Sequence of guinea pig Serotonin, 5-Hydroxytryptamine Receptor 4 (5HT4), HTR4 (gene 100135548) (O70528 whole entry, looked up): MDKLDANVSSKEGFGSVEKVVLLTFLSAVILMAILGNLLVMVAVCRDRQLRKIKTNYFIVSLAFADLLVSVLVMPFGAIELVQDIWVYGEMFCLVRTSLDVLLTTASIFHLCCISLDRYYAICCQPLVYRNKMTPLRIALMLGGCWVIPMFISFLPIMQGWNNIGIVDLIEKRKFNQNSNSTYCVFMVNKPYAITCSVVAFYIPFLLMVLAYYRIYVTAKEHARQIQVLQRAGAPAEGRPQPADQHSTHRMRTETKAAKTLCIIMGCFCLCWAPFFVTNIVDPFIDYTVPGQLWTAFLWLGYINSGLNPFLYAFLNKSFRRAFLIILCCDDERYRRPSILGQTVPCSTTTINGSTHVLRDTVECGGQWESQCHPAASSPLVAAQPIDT
Sequence of rat Adrenergic Receptor, Beta (Adrb), Non-selective Binding, Adrb1 (gene 24925) (P18090 whole entry, looked up): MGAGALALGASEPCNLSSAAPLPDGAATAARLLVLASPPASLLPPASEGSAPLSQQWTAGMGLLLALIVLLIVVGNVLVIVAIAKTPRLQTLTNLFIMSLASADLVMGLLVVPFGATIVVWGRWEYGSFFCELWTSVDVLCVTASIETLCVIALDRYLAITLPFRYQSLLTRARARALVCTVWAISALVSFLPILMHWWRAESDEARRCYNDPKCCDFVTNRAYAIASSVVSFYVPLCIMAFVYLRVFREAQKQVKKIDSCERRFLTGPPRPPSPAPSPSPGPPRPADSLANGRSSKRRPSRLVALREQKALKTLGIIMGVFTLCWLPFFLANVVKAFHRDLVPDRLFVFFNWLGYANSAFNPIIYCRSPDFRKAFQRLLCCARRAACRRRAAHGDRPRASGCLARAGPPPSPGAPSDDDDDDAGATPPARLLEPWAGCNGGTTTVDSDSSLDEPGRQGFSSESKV
Sequence of human Vasopressin 1A Receptor (V1A), AVPR1A (gene 552) (P37288 whole entry, looked up): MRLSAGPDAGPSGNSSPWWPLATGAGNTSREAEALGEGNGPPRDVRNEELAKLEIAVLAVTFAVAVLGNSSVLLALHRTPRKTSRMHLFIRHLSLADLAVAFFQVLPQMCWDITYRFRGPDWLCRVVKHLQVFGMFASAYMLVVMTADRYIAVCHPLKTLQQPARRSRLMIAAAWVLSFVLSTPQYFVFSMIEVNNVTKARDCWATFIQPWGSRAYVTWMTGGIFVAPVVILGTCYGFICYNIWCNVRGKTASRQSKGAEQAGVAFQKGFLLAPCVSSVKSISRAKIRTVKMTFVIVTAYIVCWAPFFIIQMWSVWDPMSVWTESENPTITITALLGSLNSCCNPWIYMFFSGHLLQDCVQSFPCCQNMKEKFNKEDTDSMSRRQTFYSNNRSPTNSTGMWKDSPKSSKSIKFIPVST
Sequence of rat Adrenergic, Alpha 1, Non-selective Receptor (Adra1), Adra1a (gene 29412) (P43140 whole entry, looked up): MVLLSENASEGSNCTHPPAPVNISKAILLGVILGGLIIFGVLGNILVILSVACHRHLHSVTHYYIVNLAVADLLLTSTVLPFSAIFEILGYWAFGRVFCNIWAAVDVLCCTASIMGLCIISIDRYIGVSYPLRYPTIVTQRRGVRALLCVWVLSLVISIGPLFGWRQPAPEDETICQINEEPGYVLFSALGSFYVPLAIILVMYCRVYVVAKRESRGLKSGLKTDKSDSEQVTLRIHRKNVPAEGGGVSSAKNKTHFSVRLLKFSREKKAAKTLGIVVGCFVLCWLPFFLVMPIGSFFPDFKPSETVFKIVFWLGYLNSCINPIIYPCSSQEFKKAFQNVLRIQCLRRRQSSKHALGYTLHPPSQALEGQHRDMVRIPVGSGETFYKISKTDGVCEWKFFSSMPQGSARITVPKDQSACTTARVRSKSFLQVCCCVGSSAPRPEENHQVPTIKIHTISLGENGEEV
Sequence of human Opioid Receptor Mu (Opiate Mu), OPRM1 (gene 4988) (P35372 whole entry, looked up): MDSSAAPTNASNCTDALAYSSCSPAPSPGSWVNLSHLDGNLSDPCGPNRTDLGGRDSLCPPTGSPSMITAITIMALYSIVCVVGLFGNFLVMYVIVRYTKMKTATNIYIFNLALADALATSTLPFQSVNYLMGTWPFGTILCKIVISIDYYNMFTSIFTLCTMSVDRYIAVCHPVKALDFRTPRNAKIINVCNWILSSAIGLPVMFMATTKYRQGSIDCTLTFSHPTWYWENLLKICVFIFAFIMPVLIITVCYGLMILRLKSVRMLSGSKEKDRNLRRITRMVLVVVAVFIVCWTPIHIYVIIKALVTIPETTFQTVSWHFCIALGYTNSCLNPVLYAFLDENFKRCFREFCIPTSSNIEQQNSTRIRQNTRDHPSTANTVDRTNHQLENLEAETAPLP
Sequence of rat Adrenergic Receptor, Alpha 2 (Adra2), Non-selective Binding, Adra2a (gene 25083) (P22909 whole entry, looked up): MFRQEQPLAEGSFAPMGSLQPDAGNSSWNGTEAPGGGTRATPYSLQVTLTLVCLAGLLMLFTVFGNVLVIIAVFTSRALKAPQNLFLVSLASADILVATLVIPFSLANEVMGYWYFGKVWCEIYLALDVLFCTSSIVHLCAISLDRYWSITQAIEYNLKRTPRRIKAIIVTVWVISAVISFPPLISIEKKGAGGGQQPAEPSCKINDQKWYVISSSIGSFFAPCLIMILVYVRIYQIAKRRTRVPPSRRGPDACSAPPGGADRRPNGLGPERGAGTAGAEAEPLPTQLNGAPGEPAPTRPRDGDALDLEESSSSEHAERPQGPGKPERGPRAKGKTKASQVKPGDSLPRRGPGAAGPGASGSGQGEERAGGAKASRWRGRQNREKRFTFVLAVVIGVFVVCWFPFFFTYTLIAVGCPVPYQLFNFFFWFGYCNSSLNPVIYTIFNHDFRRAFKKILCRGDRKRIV
Sequence of rat Serotonin, 5-Hydroxytryptamine Receptor (5HT), Non-Selective Binding, Htr1a (gene 24473) (P19327 whole entry, looked up): as the sequence (P19327 whole entry, looked up) above
Sequence of guinea pig Bradykinin Receptor B2 (BK2), BDKRB2 (gene 100135486) (O70526 whole entry, looked up): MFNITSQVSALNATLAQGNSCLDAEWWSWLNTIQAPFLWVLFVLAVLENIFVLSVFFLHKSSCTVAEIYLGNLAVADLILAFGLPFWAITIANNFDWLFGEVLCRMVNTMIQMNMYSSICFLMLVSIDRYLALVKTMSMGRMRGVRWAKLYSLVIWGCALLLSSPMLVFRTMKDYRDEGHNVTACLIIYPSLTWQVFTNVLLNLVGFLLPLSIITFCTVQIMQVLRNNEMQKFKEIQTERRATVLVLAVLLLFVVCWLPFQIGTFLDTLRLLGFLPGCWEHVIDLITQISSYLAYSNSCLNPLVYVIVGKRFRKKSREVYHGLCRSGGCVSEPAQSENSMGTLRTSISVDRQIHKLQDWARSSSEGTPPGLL

On to `CC(C)CCCCCCOC(=O)CCCCC(=O)OCCCCCCC(C)C`, for which the outcome in assay [1] and in assay [2] was inactive.

With `CCCCCCCCC(=O)O`, in assay [3], the AC50 was 5.76 µM (active). In addition, the call in [4] and in [5] was inactive.

For the compound `CCCOc1sc(C(=O)N2CCC(c3cc(CN)ccc3F)CC2)c(C)c1Br`, the AC50 was 24 µM (active) in assay [6]; 27.1 µM (active) in assay [7]; 5.18 µM (active) in assay [8]; 23.2 µM (active) in [9]; 16.6 µM (active) in assay [10]; 20.6 µM (active) in assay [4]. Moreover, the AC50 was 3.97 µM (active) in [1]; 25.9 µM (active) in assay [11]; 11.1 µM (active) in [12]; 17.3 µM (active) in [13]; 3.95 µM (active) in assay [2]; 23.2 µM (active) in [14]. The half-maximal activity concentration (AC50) with Adra2b (gene 24174) was 6.34 µM (active). Moreover, the compound was classed as inactive in [3].

Turning to `Oc1cc2ccccc2c2ccccc12`, the half-maximal activity concentration (AC50) in [10] is 0.848 µM (active). The compound was classed as inactive in assay [11].

Consider `CN1CCN(c2ccccc2/C=C2\SCCN(c3ccc(Cl)c(Cl)c3)C2=O)CC1`, for which the AC50 in [8] was 0.626 µM (active); in assay [10] it was 0.748 µM (active); in [11] it was 6.07 µM (active); in [12], 11.9 µM (active); in [2] it was 2.29 µM (active).

For `O=C(O)Cc1cc(I)c(Oc2cc(I)c(O)c(I)c2)c(I)c1`, the outcome in [7] and in assay [4] was inactive. For the same compound, the half-maximal activity concentration (AC50) in assay [1] is 14.3 µM (active).

Consider `CC#C[C@]1(O)CC[C@H]2[C@@H]3CCC4=CC(=O)CCC4=C3[C@@H](c3ccc(N(C)C)cc3)C[C@@]21C`, for which the figures for the AC50 (in assay [1]; in the assay with Adra2b (gene 24174)) were 0.908 µM (active) and 6.9 µM (active), respectively.

As to `Cc1oc(-c2ccccc2)nc1CCOc1ccc(C[C@H](Nc2ccccc2C(=O)c2ccccc2)C(=O)O)cc1`, the compound was classed as inactive in assay [1], in [5] and in assay [16]. The half-maximal activity concentration (AC50) in assay [15] was 46 µM (active); in [11] it was 25 µM (active); in assay [14] it was 35.6 µM (active).

With `CCCCCCCC(=O)O`, the call (in assay [13]; in assay [17]; in the assay with Adra2b (gene 24174)) was inactive.

With `CN1CCC[C@H]1c1cccnc1`, in [17], the half-maximal activity concentration (AC50) was 25 µM (active).

Regarding `N#C[C@@H]1CC(F)(F)CN1C(=O)CNC1CC2CCC(C1)N2c1ncccn1` (stereo partly specified), the outcome in assay [3] was inactive.

For `CC(C)(C)c1ccc(O)c(C(C)(C)C)c1`, the compound was classed as inactive in assay [1].

Consider `Cc1cc(C)c(O)c(C)c1`, for which, in [11], the outcome was inactive.

Regarding `NC(=O)N(O)[C@@H]1C=C[C@H](Oc2cccc(Oc3ccc(F)cc3)c2)C1`, the compound was called inactive (in assay [4]; in assay [1]; in [13]; in [14]; in the assay with Adra2b (gene 24174)). For the same compound, in [11], the AC50 was 17.6 µM (active).

In the case of `CCCCCCCCCCCCc1ccccc1S(=O)(=O)O`, the AC50 is 38.7 µM (active) in assay [4]; 15.1 µM (active) in assay [1]; 30.9 µM (active) in [13]; 8.71 µM (active) in assay [18]; 25 µM (active) with Adra2b (gene 24174).

As to `C=C(C)C(=O)OCCC(F)(F)C(F)(F)C(F)(F)C(F)(F)C(F)(F)C(F)(F)F`, in assay [8], the result was inactive.

Regarding `CCC(=C(c1ccc(O)cc1)c1ccc(OCCN(C)C)cc1)c1ccccc1`, the outcome in [6] was inactive. Further, the AC50 was 0.808 µM (active) in assay [7], 4.17 µM (active) in assay [9], 3.93 µM (active) in [1] and 0.868 µM (active) in assay [11].
